Reference: the supplement of paper PMC10646978
± gives the standard deviation.

Tests used:
Conditions in all cases: modulator concentration 10 µM
[1] = tested on: RAW-Dual (murine macrophage reporter line); test: NF-kB reporter (SEAP) activity fold change vs agonist alone; higher = enhanced NF-kB activity
Procedure, shortened: (§1)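 In 384-well plates holding 50 000 RAW-Dual murine macrophage reporter cells per well, compound at 10 μM final was pre-incubated for 1 hour at 37 °C, after which a PRR agonist was added overnight. Supernatant SEAP read with QUANTI-Blue at 620 nm absorbance reported NF-κB, and Lucia luciferase read with QUANTI-Luc luminescence reported IRF. Fold change values come from dividing each reporter signal by the mean of agonist-only control wells on the same plate, averaged over replicate plates with propagated errors.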

[2] = tested on: RAW-Dual (murine macrophage reporter line); test: IRF reporter (Lucia luciferase) activity fold change vs agonist alone; higher = enhanced IRF activity
Procedure, shortened: as §1

[3] = tested on: RAW-Dual (murine macrophage reporter line); test: viability score (confluency relative to resting cells, overnight) (fraction); higher = more viable, active = viable (0.7 or more)
Procedure, shortened: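 Two confluency masks, generated with IncuCyte software over all imaged wells, were applied to IncuCyte images of RAW-Dual macrophages. The cells, in 384-well plates, had been exposed overnight to 10 μM final compound. The viability score is confluency as a fraction of resting cells, and a compound met the cutoff only with both masks above 70% of resting cells.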

[4] = agonist: CpG ODN 1826 0.5 ug/mL

Structure (SMILES) | NF-kB reporter [1, 4] | NF-kB reporter ([1]; agonist: LPS 0.1 ug/mL) | NF-kB reporter ([1]; agonist: MPLA […]) | IRF reporter ([2]; agonist: 3'3'-cGAMP 10 ug/mL) | IRF reporter ([2]; agonist: LPS 0.1 ug/mL) | IRF reporter ([2]; agonist: MPLA […]) | viability score [3]
COC(=O)C1=C(C)NC(C)=C(C(=O)OC)C1c1c(F)cccc1Cl | 0.828 ± 0.067 | 1.27 ± 0.072 | 1.42 ± 0.092 | 1.1 ± 0.04 | 1.17 ± 0.11 | 1.2 ± 0.23 | 0.979 (active)
COc1ccc(C(=O)Nc2ccc(Br)c(C)c2)cc1 | 1.03 ± 0.089 | 1.1 ± 0.088 | 1.1 ± 0.038 | 0.767 ± 0.029 | 1.01 ± 0.098 | 1.2 ± 0.14 | 1 (active)
O=C(O)CCCCC1SCC2NC(=O)NC21 (configuration not stated) | 0.935 ± 0.067 | 1.13 ± 0.078 | 0.96 ± 0.078 | 0.953 ± 0.072 | 1.18 ± 0.075 | 1.12 ± 0.25 | 0.997 (active)
NC(=S)c1cc2ccc(O)cc2oc1=O | 0.808 ± 0.16 | 1.01 ± 0.082 | 2.26 ± 1.2 | 0.925 ± 0.043 | 0.979 ± 0.12 | 1.05 ± 0.11 | 1.01 (active)
COc1ccc(C2CC(=O)C(=Cc3c[nH]c4ccccc34)C(=O)C2)cc1 (configuration not stated) | 0.91 ± 0.055 | 1.04 ± 0.11 | 0.905 ± 0.08 | 0.76 ± 0.04 | 1.25 ± 0.11 | 1.1 ± 0.13 | 0.991 (active)
CC(O)c1cn(-c2cccc(C(F)(F)F)c2)nn1 (configuration not stated) | 1.05 ± 0.35 | 1.16 ± 0.072 | 1.04 ± 0.078 | 0.861 ± 0.038 | 1.15 ± 0.12 | 1.23 ± 0.17 | 1 (active)
CC(N)C12CC3CC(CC(C3)C1)C2 (configuration not stated) | 0.979 ± 0.045 | 0.933 ± 0.14 | 1.06 ± 0.058 | 1.02 ± 0.056 | 1.12 ± 0.2 | 1.24 ± 0.37 | 1.01 (active)
COc1ccc(Cn2c(SC)nc3c(c2=O)C2(CCCCC2)Cc2ccccc2-3)cc1 | 1.43 ± 0.45 | 0.856 ± 0.076 | 1.15 ± 0.2 | 0.791 ± 0.099 | 0.995 ± 0.076 | 1.33 ± 0.25 | 0.989 (active)
NC(=NOC(=O)c1ccc2nsnc2c1)c1ncon1 | 1.04 ± 0.17 | 0.965 ± 0.084 | 0.905 ± 0.088 | 0.922 ± 0.035 | 1.05 ± 0.11 | 1.18 ± 0.12 | 0.996 (active)
Cc1cc(C)n(CCC(=O)N2CCc3nc4ccc(F)cn4c(=O)c3C2)n1 | 1.02 ± 0.051 | 0.938 ± 0.098 | 1.01 ± 0.1 | 1.03 ± 0.06 | 1.27 ± 0.079 | 1.21 ± 0.12 | 1 (active)
CC(C)c1nc(CN(C)C(=O)N[C@H](C(=O)N[C@@H](Cc2ccccc2)C[C@H](O)[C@H](Cc2ccccc2)NC(=O)OCc2cncs2)C(C)C)cs1 | 0.57 ± 0.047 | 0.468 ± 0.036 | 0.8 ± 0.053 | 1.04 ± 0.14 | 0.993 ± 0.049 | 0.92 ± 0.096 | 1 (active)
COc1ccc(NC(=O)CN(c2ccc(C)c(C)c2)S(C)(=O)=O)cc1 | 0.831 ± 0.068 | 1.02 ± 0.061 | 1.07 ± 0.12 | 0.88 ± 0.046 | 1.46 ± 0.084 | 1.53 ± 0.14 | 0.998 (active)
COc1ccc(-n2c(=O)c3c4c(sc3n3c(SC)nnc23)CCCC4)cc1 | 1.16 ± 0.13 | 1.06 ± 0.074 | 1.14 ± 0.044 | 0.971 ± 0.18 | 0.96 ± 0.04 | 0.921 ± 0.064 | 1 (active)
Cc1ccc(-c2cc(-c3ccccc3)nc(NN=Cc3ccc(Br)cc3)n2)cc1 | 0.976 ± 0.18 | 1.08 ± 0.084 | 1.01 ± 0.12 | 1.11 ± 0.031 | 1.07 ± 0.1 | 1.4 ± 0.21 | 0.997 (active)
Cc1nccn1CC1CCc2c(c3ccccc3n2C)C1=O.Cl.O.O (configuration not stated) | 0.604 ± 0.09 | 0.917 ± 0.11 | 0.765 ± 0.044 | 0.832 ± 0.025 | 1.35 ± 0.14 | 1.01 ± 0.15 | 0.284 (inactive)
CCOC(=O)C1=C(C)NC(C)=C(C(=O)OCC)C1c1ccccc1/C=C/C(=O)OC(C)(C)C | 1.04 ± 0.15 | 1.14 ± 0.3 | 1.14 ± 0.26 | 0.586 ± 0.032 | 1.39 ± 0.29 | 1.15 ± 0.086 | 0.965 (active)
CS(=O)(=O)N(CC(=O)NCCSCc1cccc(Cl)c1)c1ccc(Cl)cc1 | 0.893 ± 0.093 | 0.962 ± 0.079 | 0.964 ± 0.044 | 0.904 ± 0.13 | 1.07 ± 0.062 | 0.902 ± 0.081 | 1 (active)
CCC(=O)Nc1cccc(NC(=O)c2ccc(F)cc2)c1 | 0.852 ± 0.066 | 0.906 ± 0.12 | 0.977 ± 0.092 | 0.99 ± 0.05 | 1.32 ± 0.092 | 1.39 ± 0.17 | 0.997 (active)
CCOC(=O)C1=C(Nc2ccccc2)SC(=Cc2ccc(O)c(OCC)c2)C1=O | 1.1 ± 0.093 | 1.03 ± 0.07 | 1.15 ± 0.18 | 1.1 ± 0.036 | 1.26 ± 0.12 | 1.12 ± 0.16 | 1.01 (active)
N=C(N)Nc1nc(CSCCC(=N)NS(N)(=O)=O)cs1 | 1.09 ± 0.1 | 0.992 ± 0.059 | 1.06 ± 0.039 | 0.967 ± 0.064 | 0.898 ± 0.036 | 1.02 ± 0.088 | 0.995 (active)
COc1cccc(NC(=O)CN(c2cccc(Br)c2)S(C)(=O)=O)c1 | 0.906 ± 0.085 | 0.998 ± 0.074 | 0.919 ± 0.036 | 0.848 ± 0.092 | 0.937 ± 0.11 | 0.876 ± 0.078 | 0.998 (active)
CCCNS(=O)(=O)Nc1ncnc(OCCOc2ncc(Br)cn2)c1-c1ccc(Br)cc1 | 0.775 ± 0.21 | 0.995 ± 0.074 | 1.16 ± 0.1 | 0.417 ± 0.047 | 0.383 ± 0.083 | 0.465 ± 0.062 | 0.953 (active)
COc1ccc(C2C3=C(CC(c4ccccc4)CC3=O)Nc3ccccc3N2C(=O)C(C)C)cc1OC (configuration not stated) | 1.02 ± 0.089 | 1.05 ± 0.063 | 1.01 ± 0.071 | 1.02 ± 0.025 | 1.56 ± 0.21 | 1.2 ± 0.087 | 1.01 (active)
Cc1ccc2c(c1)C1(c3ccccc3)Nc3ccc(C)cc3C1(c1ccccc1)N2 (configuration not stated) | 0.878 ± 0.082 | 0.904 ± 0.078 | 0.86 ± 0.085 | 0.864 ± 0.071 | 0.996 ± 0.14 | 0.969 ± 0.19 | 1.02 (active)
CCOc1ccccc1NC(=O)N1CCCC1CS(=O)(=O)c1ccccc1 (configuration not stated) | 1.01 ± 0.062 | 1.15 ± 0.093 | 0.954 ± 0.046 | 1.09 ± 0.057 | 1.3 ± 0.087 | 1.14 ± 0.16 | 0.989 (active)
Cc1cccc(N=c2scc(-c3ccc([N+](=O)[O-])cc3)n2-c2cccc(C)c2C)c1C | 0.863 ± 0.065 | 1.04 ± 0.078 | 0.906 ± 0.054 | 0.864 ± 0.029 | 1.37 ± 0.088 | 1.11 ± 0.16 | 1 (active)
